Sampled rows, rich in hits. Any-hit rate of the full collection: about 12%.
Arbovirus inh: blocks arbovirus infection | arbovirus infection cell-based antiviral screen | inhibition, % at 10 µM | 200,000 compounds, 0.37% hits | AID 1251; in the data active = inhibition above about 30%
Lmaj promast: Leishmania major promastigote growth inhibition. inhibition, % at 10 µM. Leishmania major promastigotes, resazurin fluorescence viability. AID 1063. 200,000 compounds, 9% hits; in the data active = inhibition above about 50%;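 also: promastigotes grown with compound for 44 hours at 28 °C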
CHOP inh: blocks CHOP induction under ER stress; CHO-K1 CHOP-promoter luciferase, tunicamycin-induced, 15-18 h; inhibition, % at 10 µM; 220,000 compounds, 3.8% hits; AID 2732;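 active = compounds that reduced the stress-induced luciferase reporter signal by more than about 70% of percent inhibition, limit read from the data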
WT yeast gro inh: growth inhibition of WT yeast, mitochondrial fusion screen. mitochondrial fusion phenotypic screen, WT strain. inhibition, % at 10 µM. AID 1362. 190,000 compounds, 2.1% hits; in the data active = inhibition above about 58%; tested in S. cerevisiae
Hits are given with their value; - = inactive; . = no result shown.

SMILES	Arbovirus inh	Lmaj promast	CHOP inh	WT yeast gro inh
O=C(Nc1nc2c(ccc3ccccc32)s1)c1cc([N+](=O)[O-])ccc1N1CCOCC1	-	-	-	-
Cc1cc(Cl)c(S(=O)(=O)N2CCCCCC2)cc1OCC(=O)NC1CCCCC1	-	96	92	-
Cc1ccc(Nc2nc(CSc3nnc(-c4cccnc4)n3-c3ccccc3C)cs2)cc1	-	97.0	-	-
Cc1cccc(OCCn2nc(C(=O)O)c3ccccc3c2=O)c1	-	-	85.4	-
Cc1nn(-c2ccccc2)c(C)c1/C=N/n1c(-c2ccncc2)n[nH]c1=S	-	-	-	-
Cc1c(C(=O)Oc2cccc3cccnc23)cccc1[N+](=O)[O-]	-	98	-	-
Cc1ccc(-c2nc3cc(C)ccc3o2)cc1	-	-	-	-
COCCN=C1Sc2nc3cc4c(cc3cc2CN1CC1CCCO1)OCO4 (centres undefined)	-	-	-	-
Cc1ccc(-c2ccc(/C=N/N3C(=O)C4C5C=CC(CC5)C4C3=O)o2)c([N+](=O)[O-])c1 (centres undefined)	-	-	89	-
CC(C)N1CCN(Cc2cnc(-c3ccccc3)s2)CC1CCO (centres undefined)	.	.	-	.
CCOC(=O)N1CCC2(CC1)NCCc1c2[nH]c2ccccc12	.	.	-	.
O=c1c2ccccc2sn1-c1ccc(S(=O)(=O)N2CCCCC2)cc1	.	-	.	.
CCc1ccc(OCC(=O)N/N=C/c2cc([N+](=O)[O-])ccc2N2CCOCC2)cc1	-	78.2	-	-
O=C(O)c1cc(N/N=C/c2ccc3c(c2)OCCO3)ccc1Cl	-	-	72.2	-
CN1CCC(N(C)C(=S)Nc2ccc(F)cc2)CC1	-	-	-	-
O=c1cc(-c2ccccc2Cl)oc2c(NS(=O)(=O)c3ccccc3OC(F)(F)F)ccc(O)c12	.	.	-	.
CC1(C)CC(=O)C2=C(C1)N1C(=C(C#N)C2c2ccccc2Cl)N=C(N)c2ccccc21 (centres undefined)	-	-	-	-
C/C=C/CSc1nc2c(c(=O)[nH]c(=O)n2C)n1Cc1ccc(C)cc1	-	-	86	-
CCOC(=O)c1c(-c2ccc(C)cc2)csc1NC(=O)CCSc1nnc2ccccn12	-	-	-	-
CC(C(=O)c1ccccc1)[n+]1cccc(C(N)=O)c1 (centres undefined)	.	.	-	.
COc1ccc(-c2cc(=O)n(CCC#N)[nH]2)cc1	-	96.0	-	-
COc1ccccc1NS(=O)(=O)c1ccc(NC(=O)Cc2cccs2)cc1	-	-	-	-
C#CCn1c(=NC(=O)c2ccc(S(=O)(=O)N3CCc4ccccc4C3)cc2)sc2cc(S(N)(=O)=O)ccc21	-	-	110	-
COc1cccc(OCC(O)CN2CCC(C)CC2)c1 (centres undefined)	-	71	-	-
Cc1csc(NC(=O)c2cc([N+](=O)[O-])cc([N+](=O)[O-])c2)n1	-	94	-	-
SMILES	Arbovirus inh	Lmaj promast	CHOP inh	WT yeast gro inh
Cc1occc1C(=O)N/N=C/c1ccc(OCc2ccccc2)cc1	.	.	71	.
O=C(NCCN1CCOCC1)c1cccn2c(=O)c3c4c(sc3nc12)CCCC4	.	.	-	.
COc1cc(NC(=O)CN2C(=O)NC(c3ccccc3)(c3ccccc3)C2=O)c(C)cc1[N+](=O)[O-]	-	-	-	-
Cc1cccc(CN2CCN(Cc3cccc(-n4cccn4)c3)CC2CCO)n1 (centres undefined)	-	-	-	-
Cc1nc(Nc2ccc(Cl)cc2Cl)sc1C(=O)Nc1ccccc1	-	-	-	71
Cc1ccc(N2CCCCn3c2nc2c3c(=O)n(CC(=O)O)c(=O)n2C)cc1	-	-	-	-
CCCC(=O)Nc1ccc(C(=O)N/N=C/c2ccc([N+](=O)[O-])o2)cc1	-	98.8	-	-
CCOC(=O)c1sc(-c2ccccc2)cc1NC(=O)Nc1ccc([N+](=O)[O-])cc1	-	85	91	-
COc1ccc(-c2ccc(=O)n(Cc3ccc([N+](=O)[O-])cc3)n2)cc1	-	-	-	-
CCCOC(=O)C1=C(C)NC2=C(C(=O)CC(C)(C)C2)C1c1cccnc1 (centres undefined)	-	90	-	-
CC(NC(=O)Nc1ccccc1)C(c1cccs1)N1CCOCC1 (centres undefined)	-	-	-	-
CCOC(=O)C(=O)N1CCC(C(=O)OCC)CC1	.	.	-	.
O=C(Cn1cnc2ccccc21)N/N=C/c1cccc([N+](=O)[O-])c1	-	-	-	-
CN(C)C(C)(C)C#CCC(c1ccccc1)c1ccccc1	-	100	-	-
CC(C)[C@H](NC(=O)c1ccc(F)cc1)C(=O)NC1=NCCS1	-	-	-	-
O=C(NC(c1ccccc1)C(Cl)Cl)c1ccccc1 (centres undefined)	-	-	-	-
Cc1ccc(N=Nc2c(N)nn3c(N)c(C#N)c(C)nc23)cc1	-	-	73.4	-
Cc1ccc(C)n1-c1ccc(N2CCOCC2)c(Br)c1	-	-	-	-
CC(C)C(=O)Nc1ccccc1C(=O)OCC(=O)c1ccc2c(c1)OCCO2	-	-	-	-
